Screening data: PubChem BioAssay, National Center for Advancing Translational Sciences (NCATS)
Only some compounds are listed: those with a hit (about 17% of all), similar ones and a draw of the others.
DT40 TDP1 no CPT – qHTS for Inhibitors of human tyrosyl-DNA phosphodiesterase 1 (TDP1): qHTS in cells in absence of CPT; AID 686978, 2013; actives 15% (n = 420,000); Potency, µM (series often up to 46.2 µM), for the others: top-dose activity change, negative = growth inhibition, hits mostly inhibitors; DT40 Tdp1-/- hTDP1 cells, no CPT, ATP luminescence, 48 h; also: % is scaled to controls: 0 for no effect and ±100 for the full control effect; nearly all actives have a fitted effect of over 55% in size
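Growth of hTDP1-complemented DT40 Tdp1-knockout cells is measured by ATP luminescence after at least 48 hr compound exposure at 37 °C, with DMSO substituting for the 20 nM CPT used in the parallel screen.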
TDP1 inh – blocks human tyrosyl-DNA phosphodiesterase 1 | Q9NUW8 | recombinant TDP1, AlphaScreen DNA substrate cleavage | Potency, µM (doses to about 130 µM), for inactives: top-dose activity change, negative = inhibition, hits mostly inhibitors | actives 0.28% (n = 350,000) | AID 485290; also: % is scaled to controls: 0 for no effect and ±100 for the full control effect; nearly all actives have a fitted effect of over 40% in size
Target sequence (Q9NUW8 whole entry, looked up): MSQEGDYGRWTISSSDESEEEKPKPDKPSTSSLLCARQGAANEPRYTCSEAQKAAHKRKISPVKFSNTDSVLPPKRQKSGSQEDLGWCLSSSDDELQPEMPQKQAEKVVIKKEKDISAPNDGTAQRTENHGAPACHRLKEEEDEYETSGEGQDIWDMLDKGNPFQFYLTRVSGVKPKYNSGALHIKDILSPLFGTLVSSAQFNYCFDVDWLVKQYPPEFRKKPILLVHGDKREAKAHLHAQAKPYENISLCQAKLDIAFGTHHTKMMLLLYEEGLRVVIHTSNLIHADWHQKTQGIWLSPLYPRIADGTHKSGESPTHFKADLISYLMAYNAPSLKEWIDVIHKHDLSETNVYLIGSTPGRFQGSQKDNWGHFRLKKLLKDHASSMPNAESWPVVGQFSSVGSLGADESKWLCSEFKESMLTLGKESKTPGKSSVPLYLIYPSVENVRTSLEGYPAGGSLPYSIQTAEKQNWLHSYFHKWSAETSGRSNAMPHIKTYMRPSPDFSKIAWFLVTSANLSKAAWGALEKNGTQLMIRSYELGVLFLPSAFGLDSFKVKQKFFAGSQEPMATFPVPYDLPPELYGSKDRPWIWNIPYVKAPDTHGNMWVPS
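AlphaScreen read-out: signal falls as enzyme removes the 3' tyrosine-FITC from a 5'-biotinylated DNA oligo (15 nM, 5 min, RT). Enzyme was E. coli-made recombinant Tdp1 at 1 nM, exposed to compound for 15 min beforehand; beads 10 ug/ml, 10 min.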
DT40 TDP1 CPT – growth inhibition of DT40 Tdp1-/-;hTDP1 cells with camptothecin (screen for TDP1 inhibitors). chicken DT40 Tdp1-/-;hTDP1 cells + 20 nM CPT, ATP luminescence, 48 h. Potency, µM (doses to about 46.2 µM), inactives show top-dose activity change, negative = growth inhibition, usual class: inhibitors. actives 12% (n = 420,000); also: % is scaled to controls: 0 for no effect and ±100 for the full control effect; nearly all actives have a fitted effect of over 55% in size
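Chicken DT40 Tdp1-/- cells stably complemented with human TDP1 were seeded at 400 cells/well in medium containing 20 nM camptothecin, exposed to pin-transferred compounds, and grown at 37 °C for at least 48 hr. Viability was read as ATP luminescence.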
ClpP mod – qHTS Assay for Activators of ClpP; ATP-dependent Clp protease proteolytic subunit (Bacillus subtilis (strain 168)), P80244; purified B. subtilis ClpP, FRET peptide cleavage, 20 min; Potency, µM (highest dose often 57.5 µM), for inactives: top-dose activity change, negative = active; actives 1.9% (n = 340,000); AID 651965, 2013; active = well fitted falling curve with a large enough effect; inconclusive = small, poorly fitted or top-dose-only effect; inactive = no such curve, though single readings can be large or run the other way; also: the source files actives as falling curves though it sought activators and does not explain the sign; nearly all actives have a fitted effect of over 65% in size
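FRET quenching reversal measured ClpP activation: 10 microg/mL B. subtilis ClpP at pH 8 with the FRET-FV decapeptide, read at 430 nm after 320 nm excitation. The 20-min minus 0-min signal was scaled between DMSO/no-enzyme wells and ADEP (5.8 microM final).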
* = called active by the depositor; ? = inconclusive; · = not tested or not shown; [ ] = dose if it differs, or a comment. Unless noted, calls follow the shape of the dose curve; as a rule, active = well fitted curve in the direction sought with a large enough effect; inconclusive = small, poorly fitted or top-dose-only effect, or another doubt; inactive = no such curve, though single readings can be large; an effect the other way counts as inactive or inconclusive. Potency is read from the fitted curve at half-maximal effect.

SMILES	DT40 TDP1 no CPT	TDP1 inh	DT40 TDP1 CPT	ClpP mod
COc1ccc([N+](=O)[O-])cc1NC(=O)c1ccco1	1%	2%	14%	·
Cc1cccc(NC(=O)Nc2ccccc2[N+](=O)[O-])n1	18%	·	-6%	1%
CCOC(=O)c1cnn(-c2nc(-c3ccccc3)cs2)c1C(F)(F)F	-6%	·	?	32µM*
O=C(Nc1ccc(N2CCN(C(=O)c3ccccc3)CC2)cc1)c1cc2ccccc2o1	5.2µM*	7%	6.5µM*	77%
N#Cc1c(N2CCN(C(=O)c3ccccc3)CC2)nc(-c2ccccc2)c2c1CCCC2	?	-2%	?	28µM*
COc1ccc(C)cc1N(C(=O)COc1cccc(F)c1)c1nc2ccccc2s1	?	5%	?	-5%
O=C(N/N=C/c1cccc(O)c1)c1cc(-c2ccccc2)nc2ccccc12	?	·	2.3µM*	-3%
CCOC(=O)c1c(NC(=O)CSc2nnc(C)s2)sc2c1CCC(C)C2 (stereo not drawn)	21µM*	0%	?	-6%
CN(C)CC/C=C1\c2cc(Cl)ccc2Sc2cc(F)c(F)cc21	23µM*	·	?	-4%
CCNC(=O)/C(C#N)=C/c1c(N2CCCCCC2)nc2c(C)cccn2c1=O	23µM*	·	?	16µM*
O=C(Nc1ccccc1F)c1ccc2ncsc2c1	-24%	·	-14%	1%
O=C(Nc1ccc(Cl)cc1)NN1CC(=O)N(c2cccc(C(F)(F)F)c2)CC1=O	3%	·	-5%	·
CN(C)c1ccc(C(C[N+](=O)[O-])c2c(N)n(C)c(=O)n(C)c2=O)c(F)c1C#N (stereo not drawn)	2.1µM*	·	2.3µM*	115%
COC(=O)c1ccccc1NC(=S)N1CCN(c2ccc(OC)cc2)CC1	?	5%	-2%	-4%
O=C(NC1CC(=O)N(c2ccccc2)C1)C1CCCCC1 (stereo not drawn)	-16%	0%	-3%	-1%
COc1cc(CN2CCN(S(=O)(=O)c3ccccc3)CC2)cc(OC)c1O	-7%	4%	-14%	0%
Nc1cc(=O)[nH]c(SCC(=O)N2CCCc3ccccc32)n1	7%	-3%	-15%	0%
COc1ccc(OC)c(-c2nc(C(=O)NCC3CCCO3)cc3c2[nH]c2ccccc23)c1 (stereo not drawn)	21µM*	·	18µM*	5%
c1cc2c3c(cccc3c1)NC(c1ccc3c(c1)OCO3)N2	?	·	23µM*	-13%
O=c1o[nH]c(-c2ccccc2)c1-c1ccccc1	-28%	·	-10%	·
Cc1ccc(CN2C(=O)C(C)Oc3ccc(C)cc32)cc1 (stereo not drawn)	?	·	?	-2%
CCOC(=O)N1CCN(C(=O)CSc2ccc(-c3cccnc3)nn2)CC1	·	5%	·	·
O=C(O)CCCNC(=O)Cc1ccccc1	3%	1%	7%	0%
CC(=O)c1ccc(NC(=O)CSc2nnc(-c3ccco3)c(-c3ccco3)n2)cc1	-26%	-3%	?	·
O=[N+]([O-])c1ccc(N2CCN(c3ccc(F)cc3)CC2)cc1	-12%	·	-5%	·
SMILES	DT40 TDP1 no CPT	TDP1 inh	DT40 TDP1 CPT	ClpP mod
CCc1cc2c(=O)c(-c3cscn3)coc2c(CN(C)C)c1O	2.3µM*	3%	1.5µM*	16µM*
CC(C)(C)c1cc(NC(=O)c2cc(F)c(F)c(F)c2F)no1	?	·	29µM*	0%
O=C(CSc1nnc2ccc3ccccc3n12)c1ccc(F)cc1	16µM*	·	?	-14%
O=C(c1ccncc1)N1CCC2(CC1)CN(C(c1ccccc1)c1ccccc1)C2	-3%	·	7%	·
O=C(NCCSSCCNC(=O)c1ccccc1)c1ccccc1	16µM*	·	18µM*	-2%
Cc1ccc(C2CC2c2n[nH]c(=S)n2-c2ccc(C)cc2)cc1 (stereo not drawn)	?	6%	-33%	1%
CCC(C)(C)OC	·	18%	·	·
O=C(CNC(=S)N(Cc1ccccc1)Cc1cccnc1)NC1CC1	?	2%	19%	25µM*
Cc1ccc(N2CCN(C(=O)CCc3nc4ccccc4[nH]3)CC2)c(C)c1	?	0%	18µM*	-3%
COc1cc(OC)c(NC(=O)C(CC(C)C)N2Cc3ccccc3C2=O)cc1Cl (stereo not drawn)	?	1%	15µM*	-4%
Cc1c(NC(=O)CN2CCN(c3ccc(O)cc3)CC2)c(=O)n(-c2ccccc2)n1C	?	-8%	?	-8%
Cc1cc(C)c(S(=O)(=O)N(C)CC(=O)NCc2ccncc2)c(C)c1	-24%	-6%	3%	·
CCCNC(=O)c1cc(C2CCCCN2C(=O)CCCc2ccccc2)on1 (stereo not drawn)	-20%	·	-23%	1%
COc1cc(C(CC(=O)N2CCCC2)c2c(OC)cc(OC)c3ccc(=O)oc23)cc(OC)c1OC (stereo not drawn)	-25%	·	-14%	-12%
O=[N+]([O-])c1cc(S(=O)(=O)C(F)(F)F)ccc1N1CCN(c2ccccc2)CC1	16µM*	5%	?	-1%
COc1c(C)cc(Br)cc1C(=O)Nc1ccc(Cc2ccncc2)cc1	?	3%	?	·
COc1ccc(-c2onc(C)c2C)cc1S(=O)(=O)NCC(C)c1ccccc1 (stereo not drawn)	?	-5%	?	-2%
O=C(NCc1ccccc1)C(c1cc2ccccc2o1)n1c(=O)c(-c2ccccc2)nc2ccccc21 (stereo not drawn)	13µM*	·	15µM*	-5%
CCCCN1C(=O)C(O)(CC(=O)c2ccc(CC)cc2)c2cc(Br)ccc21 (stereo not drawn)	18µM*	·	?	0%
CC(=O)NC1C(O)O[C@H](C(=O)O)[C@@H](O)[C@@H]1O (stereo partly drawn)	·	11%	·	·
O=C(NCc1ccco1)/C(=C/c1cccc(C(F)(F)F)c1)c1nc2ccccc2[nH]1	5.8µM*	8%	9.2µM*	16%
Cc1[nH]n2c(=O)c3c(nc2c1-c1ccc(F)cc1)CCCC3	?	-5%	16µM*	·
Cc1sc2nc3ccc(NCc4ccco4)nn3c(=O)c2c1C	21µM*	-4%	?	?
Cc1cc(C)c(C)c(S(=O)(=O)N2CCN(CC(=O)c3c(N)n(Cc4ccccc4)c(=O)n(C)c3=O)CC2)c1C	?	1%	?	1%
CCOC(=O)C1(S(=O)(=O)c2ccc(Cl)cc2)CCN(Cc2ccc(Cl)cc2)CC1	18µM*	2%	16µM*	1%
COCCN(C(=O)COC(=O)CCOc1cccc(C)c1)c1c(N)n(Cc2ccccc2)c(=O)[nH]c1=O	-30%	·	-4%	·
O=C(C[n+]1cccc2cccc(O)c21)c1ccc(Cl)cc1	?	·	?	-3%
CC1(C(=O)NS(=O)(=O)C2CC2)CCCN(C(=O)/C=C/c2ccccc2)C1 (stereo not drawn)	15µM*	·	?	0%
